biological target: HDHD2; test: pooled miR-30 sensor sort-seq; sequence = guide strand; details: shRNA
Note: reference of the scale not given here.

How did the sensor-assay potency score (higher = more potent) turn out when TTGCTATCAGAGGTGCTCCATC was run?
The sensor-assay potency score (higher = more potent) was -0.808.

With TAAACTTCTGGCTGCAGTCAGA as the sequence, how does the sensor-assay potency score (higher = more potent) read?
Its sensor-assay potency score (higher = more potent) is -0.973.

With TTTCTTCATCTGATGCTCGATA as the sequence, how does the sensor-assay potency score (higher = more potent) read?
Its sensor-assay potency score (higher = more potent) is -0.755.

With TAACAGGTCTTGCTTGCTCTCT as the sequence, how does the sensor-assay potency score (higher = more potent) read?
Its sensor-assay potency score (higher = more potent) is -0.886.

Which sensor-assay potency score (higher = more potent) does the source give for TTTGAAATCAGGTAGTGCCCGA here?
Its sensor-assay potency score (higher = more potent) is -0.154.

Which sensor-assay potency score (higher = more potent) does the source give for TTCCTTTGAAATCAGGTAGTGC here?
The sensor-assay potency score (higher = more potent) was -0.746.

For TAACCTTTTAAGAGCTTCCTGT, which sensor-assay potency score (higher = more potent) is on record?
Its sensor-assay potency score (higher = more potent) is -0.227.

With TTTCTCAACCTTTCTAACAGGT as the sequence, how does the sensor-assay potency score (higher = more potent) read?
The sensor-assay potency score (higher = more potent) was 0.329.

biological target: HEATR8; test: as above; details: shRNA

How did the sensor-assay potency score (higher = more potent) turn out when TTCAACACAGAGACATTGGTGT was run?
Its sensor-assay potency score (higher = more potent) is 0.958.

For TTGGCGGTCTTCTCAGACCTGC, which sensor-assay potency score (higher = more potent) is on record?
The sensor-assay potency score (higher = more potent) was -0.945.

With TAACACACCCATGAGTTCCCGT as the sequence, how does the sensor-assay potency score (higher = more potent) read?
Its sensor-assay potency score (higher = more potent) is -0.71.

For TTCTTTATCATGGTCTTCTTTT, which sensor-assay potency score (higher = more potent) is on record?
Its sensor-assay potency score (higher = more potent) is -1.04.

With TTCACCACTTTCACCACCCAGC as the sequence, how does the sensor-assay potency score (higher = more potent) read?
Its sensor-assay potency score (higher = more potent) is -0.301.

How did the sensor-assay potency score (higher = more potent) turn out when TTGAACTTGTGCTCCAGGTGGT was run?
The sensor-assay potency score (higher = more potent) was 0.565.

AACATGACTGAGCACTTCCGGA was tested. Which sensor-assay potency score (higher = more potent) did it give?
The sensor-assay potency score (higher = more potent) was -0.961.

How did the sensor-assay potency score (higher = more potent) turn out when TTGGTCTCTTCCTTATCTCTGG was run?
The sensor-assay potency score (higher = more potent) was -0.426.

Which sensor-assay potency score (higher = more potent) does the source give for TTCAGGTTCAGCTTGGAGGTGT here?
Its sensor-assay potency score (higher = more potent) is 0.381.

For TACCACTCCAGCACCGAGCTGA, which sensor-assay potency score (higher = more potent) is on record?
Its sensor-assay potency score (higher = more potent) is -0.0285.

With TAACAGGGTCTTCACACACTTC as the sequence, how does the sensor-assay potency score (higher = more potent) read?
The sensor-assay potency score (higher = more potent) was -1.46.

TTGAGTGATGGTCACGCTCAAA was tested. Which sensor-assay potency score (higher = more potent) did it give?
Its sensor-assay potency score (higher = more potent) is -1.7.

biological target: HECTD1; test: as above; details: shRNA

With TTTACTTCGAATACAATCTATA as the sequence, how does the sensor-assay potency score (higher = more potent) read?
The sensor-assay potency score (higher = more potent) was -1.13.

TCGAATACAATCTATAAGCTGC was tested. Which sensor-assay potency score (higher = more potent) did it give?
Its sensor-assay potency score (higher = more potent) is 0.194.

With TGCATCAGTAGCATCAACCTTG as the sequence, how does the sensor-assay potency score (higher = more potent) read?
The sensor-assay potency score (higher = more potent) was 0.0486.

TTAATTGTTCACACCAGTCTGG was tested. Which sensor-assay potency score (higher = more potent) did it give?
The sensor-assay potency score (higher = more potent) was -0.677.

Which sensor-assay potency score (higher = more potent) does the source give for TTAACTTTCGAATTAACGCAAC here?
The sensor-assay potency score (higher = more potent) was -1.04.

With TAAGTCCTCATCATCATCGAGC as the sequence, how does the sensor-assay potency score (higher = more potent) read?
Its sensor-assay potency score (higher = more potent) is -0.93.

How did the sensor-assay potency score (higher = more potent) turn out when TTGACTACAATCTTGTTTCATA was run?
Its sensor-assay potency score (higher = more potent) is -0.725.

For TAAGAGGTCGTTGTGAAGCTGC, which sensor-assay potency score (higher = more potent) is on record?
Its sensor-assay potency score (higher = more potent) is -0.0408.

Which sensor-assay potency score (higher = more potent) does the source give for TTGCGTACAACCGTGAGCCTGG here?
The sensor-assay potency score (higher = more potent) was 0.726.

TAGAGTTGAACAACCAGTGGTA was tested. Which sensor-assay potency score (higher = more potent) did it give?
The sensor-assay potency score (higher = more potent) was 0.312.

Which sensor-assay potency score (higher = more potent) does the source give for TAGCACATAATCATCATCCCAT here?
Its sensor-assay potency score (higher = more potent) is 0.659.

biological target: HEPH; test: as above; details: shRNA

How did the sensor-assay potency score (higher = more potent) turn out when TAGTAGATTCTAGCACTCCATG was run?
The sensor-assay potency score (higher = more potent) was -1.17.

For TAGCTTTCTCTGTCGATGTTGG, which sensor-assay potency score (higher = more potent) is on record?
Its sensor-assay potency score (higher = more potent) is -0.344.

Which sensor-assay potency score (higher = more potent) does the source give for TACAGCTTTCTTGTATCTGGAA here?
The sensor-assay potency score (higher = more potent) was -0.122.

For TTGTCAGACTTTAAGAAGCTGG, which sensor-assay potency score (higher = more potent) is on record?
The sensor-assay potency score (higher = more potent) was -0.791.

With AATGTAACCATAACTGTCCTTC as the sequence, how does the sensor-assay potency score (higher = more potent) read?
The sensor-assay potency score (higher = more potent) was -0.181.

Which sensor-assay potency score (higher = more potent) does the source give for TTTCTGTGCACACATGTTCAGC here?
The sensor-assay potency score (higher = more potent) was -0.645.

For TAGATGGTCTTCTTGTAGGTTC, which sensor-assay potency score (higher = more potent) is on record?
The sensor-assay potency score (higher = more potent) was -0.407.

With TATCCTCTGAAAGCAGTCGGAA as the sequence, how does the sensor-assay potency score (higher = more potent) read?
Its sensor-assay potency score (higher = more potent) is -1.21.

For TTGCGTCGTAGCTTTCTCTGTC, which sensor-assay potency score (higher = more potent) is on record?
The sensor-assay potency score (higher = more potent) was 0.593.
